Experimental findings from PubChem BioAssay are described below.

Test [1] is described as follows: P. berghei load reduction in hepatocytes – cell-based, HepG2, luciferase luminescence, HepG2 viability, primary screen (AID 624349; in the data active means parasite load remaining mostly below about 12%, no sharp cut-off; inactive means mostly above about 10%;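 further: 100% = mean of DMSO negative control wells on the same plate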). The settings on record: P. berghei liver stage in HepG2, luciferase luminescence, concentration not given here; parasite load remaining: stronger effect = lower value; viability: measured here: HepG2 viability without parasites.
Test [2] in a line: signal quenchers or enhancers, Cy5 substrate/SSB – biochemical, NIH Clinical Collection, E. coli SSB, artefact control for HCV NS3 helicase inhibitor project (AID 743268; call rule not given here). Particulars: Cy5-oligo bound E. coli SSB, fluorescence interference.
Test [3] relates to Hepatitis C virus NS3 helicase. Briefly: blockers of NS3h binding to DNA – biochemical, fluorescence polarization, NIH Clinical Collection, primary screen (AID 743270; call rule not given here). Particulars: NS3 helicase binding to Cy5-dT15 DNA, stronger effect = higher value, concentration not given here.
Test [4] addresses Single-stranded DNA-binding protein (Escherichia coli (strain K12)) (UniProt P0AGE0). Put plainly: SSB-ssDNA binding inhibitors – biochemical, fluorescence polarization, NIH Clinical Collection, counter-screen for HCV NS3 helicase inhibitor project (AID 743271; in the data active means inhibition above about 28%). Particulars: E. coli SSB-DNA binding, stronger effect = higher value, concentration not given here.
Test [5] in a line: compounds distorting NS3 helicase fluorescence signal – biochemical, NIH Clinical Collection, artefact control for HCV NS3 helicase inhibitor project (AID 743272; call rule not given here;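 further: HCV NS3 helicase with a Cy5 labelled single stranded DNA probe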). Particulars: fluorescence interference counterscreen, HCV NS3 helicase assay; stronger effect = lower value.
Test [6] is described as follows: modulation of C. elegans fzo-1 (AID 1259413; call rule not given here;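 further: fzo-1 mutant C. elegans worms in liquid wells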). The settings on record: C. elegans fzo-1 modulator screen, mean read-out; stronger effect = higher value.
Test [7] is described as follows: viability loss with induced miR-34 in A549 – imaging, A549 dox-inducible miR-34, nuclei and caspase counts, primary screen (AID 1347080;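 active means compounds whose cell count with miR-34 switched on is under 0.7 times the count with it off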). Particulars: A549 miR-34 inducible, Hoechst nuclei count, 48 h.
Test [8] can be described thus: MELAS cybrid and Rieske KO viability enhancers – cell-based, MELAS cybrids, Rieske KO mouse fibroblasts, CellTiter-Glo, primary screen (AID 1508586;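 active means mean z-score across replicates of 1.96 or higher in either the MELAS or the Rieske mutant cell line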;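 further: z relative to plate mean and SD of compound and empty wells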). The settings on record: low glucose.
The next test concerns F380Y. Put plainly: BK channel mutant inhibitors and activators – cell-based, U2OS BacMam, thallium flux, beta subunits, selectivity assay, profiling panel (AID 1259406).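 Further: initial slope of Thallos dye fluorescence rise after thallium is added; log ratio against the mean of 0.3% DMSO vehicle wells on the same plate.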 Particulars: U2OS BacMam BK variants, at 30 µM.
The subject of a further test is F380Y/beta1. Described as above. Particulars: U2OS BacMam BK variants, at 30 µM.
Another test has as its system F380Y/beta2Delta. The description is as above. Particulars: U2OS BacMam BK variants, at 30 µM.
The next test has as its system F380Y/beta4. Described as above. Particulars: U2OS BacMam BK variants, at 30 µM.
The target of test [9] is Calcium-activated potassium channel subunit alpha-1 (Homo sapiens) + Leucine-rich repeat-containing protein 26 (Homo sapiens) (UniProt Q12791+Q2I0M4). The description is as above. Particulars: U2OS BacMam BK variants, F380Y/Slo1WT/gamma1, at 30 µM.
Sequence of Calcium-activated potassium channel subunit alpha-1 (Homo sapiens) + Leucine-rich repeat-containing protein 26 (Homo sapiens) (Q2I0M4 whole entry, looked up, one chain of several): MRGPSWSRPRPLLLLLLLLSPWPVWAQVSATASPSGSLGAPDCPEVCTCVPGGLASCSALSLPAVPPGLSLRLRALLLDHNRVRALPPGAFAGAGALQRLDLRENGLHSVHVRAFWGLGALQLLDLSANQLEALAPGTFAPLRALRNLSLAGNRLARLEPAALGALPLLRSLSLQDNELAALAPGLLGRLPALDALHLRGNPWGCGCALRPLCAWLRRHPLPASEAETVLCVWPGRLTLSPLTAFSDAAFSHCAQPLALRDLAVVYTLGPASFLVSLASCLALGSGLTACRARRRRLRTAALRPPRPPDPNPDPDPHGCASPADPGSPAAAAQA
For another test, the system named is R275C. Described as above. Particulars: U2OS BacMam BK variants, at 30 µM.
In another test the test system is R275C/beta1. The description is as above. Particulars: U2OS BacMam BK variants, at 30 µM.
A further test deals with R275C/beta2Delta. The test is described as above. The settings on record: U2OS BacMam BK variants, at 30 µM.
A further test relates to R275C/beta4. Described as above. Particulars: U2OS BacMam BK variants, at 30 µM.
Another test has as its system R275C/Slo1WT/beta2. Described as above. The settings on record: U2OS BacMam BK variants, at 30 µM.
Test [10] can be described thus: EMT-state selective cytotoxicity in co-culture – imaging, PC-3E GFP, TEM4-18 mCherry, primary screen (AID 1345086;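 active means compounds killing one labelled cell type while sparing the other, by normalised counts and ratio limits, not self-fluorescent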;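 further: cells exposed to compound for 72 h before imaging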;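 on red/green cell ratio (normalised): normalised mesenchymal count divided by normalised epithelial count so high means epithelial killing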). The settings on record: PC-3E GFP / TEM4-18 mCherry co-culture, imaging cell counts, at 1 µM.
[11] abbreviates: stronger effect = lower value, cell number ratio, induced over uninduced.
The mark [12] stands for this setting: measured here: relative caspase fold change +Dox/-Dox.
Setting [13] is: measured here: total cells with miR-34 induction, stronger effect = lower value.
Setting [14] is: measured here: total cells without miR-34 induction.
Setting [15] is: MELAS cybrid survival, CellTiter-Glo 48 h, stronger effect = higher value.
[16] abbreviates: Rieske KO mouse fibroblast survival, CellTiter-Glo 72 h.

Where “and” joins values, the source holds several entries; their conditions need not be identical. Identical values can stand only once. Calls of active or inactive are those of the source.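 How the source made its calls, unless noted: active means thallium flux through the channel raised or lowered by more than 3 SD from vehicle-only wells, actives on both sides; inactive means the rest.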

Turning to `CC(=O)NC[C@H]1CN(c2ccc(N3CCOCC3)c(F)c2)C(=O)O1`, the parasite load remaining in [1] was 99.9% (inactive) and 45% (inactive). Also, in test [1], the viability is 74.1% and 114%. Besides, the fluorescence ratio in [2] was 1.07 (inactive); in [5], 1.04 (inactive). In addition, the values for the inhibition in test [3] and in test [4] were 6.73% (inactive) and 2.21% (inactive), respectively. The mean signal in [6] is 269 (inactive). For the same compound, the fold change is 1.08 (inactive) and 0.926 (inactive) in test [7] (setting [11]); 1.57 and 0.639 in [7] (setting [12]). Moreover, the cell count was 10400 and 9730 in test [7] (setting [13]); 9600 and 10500 in test [7] (setting [14]). The z-score in test [8] (setting [15]) is -0.794 (inactive) and 0.174 (inactive); in [8] (setting [16]), -2.51 and -1.01. Further, the log fold change Tl+ flux is 0.0386 (inactive) in the test on F380Y; 0.0152 (inactive) in the test with F380Y/beta1; -0.0137 (inactive) with F380Y/beta2Delta; -0.01 (inactive) in the test with F380Y/beta4; -0.0237 (inactive) in test [9]; -0.0414 (inactive) with R275C. The log fold change Tl+ flux in the test with R275C/beta1 is 0.0265 (inactive); with R275C/beta2Delta it was 0.023 (inactive); in the test with R275C/beta4, 0.00539 (inactive); in the test on R275C/Slo1WT/beta2, 0.0288 (inactive).
Consider `Cc1c(C(=O)NN2CCCCC2)nn(-c2ccc(Cl)cc2Cl)c1-c1ccc(I)cc1`, for which the parasite load remaining in test [1] is 23% (inactive). Moreover, in test [1], the viability was determined as 70.4%. For the same compound, the results for the fluorescence ratio in test [2] and in test [5] were 0.91 (inactive) and 0.92 (inactive), respectively. The inhibition in test [3] was 0.66% (inactive). In addition, in test [6], the mean signal is 229 (inactive). For the same compound, the z-score in [8] (setting [15]) was -0.338 (inactive); in [8] (setting [16]), -0.0666. Further, the log fold change Tl+ flux in the test on F380Y is 0.00861 (inactive); in the test with F380Y/beta1, -0.0372 (inactive); in the test on F380Y/beta2Delta, -0.0265 (inactive); in the test with F380Y/beta4, -0.0348 (inactive); in test [9] it was -0.0487 (inactive); in the test on R275C it was 0.0781 (inactive). For the same compound, the log fold change Tl+ flux in the test on R275C/beta1 is 0.0181 (inactive); with R275C/beta2Delta, -0.00675 (inactive); in the test with R275C/beta4, 0.0297 (inactive); with R275C/Slo1WT/beta2, 0.0305 (inactive).
For the compound `Cc1nn(-c2ccccc2)nc1CNC(=O)COc1ccccc1`, the log fold change Tl+ flux in the test on F380Y was -0.0388 (inactive); in the test on F380Y/beta1, -0.0688 (inactive); in the test with F380Y/beta2Delta it was -0.0499 (inactive); in the test on F380Y/beta4 it was -0.0891 (inactive); in test [9] it was -0.0325 (inactive); in the test on R275C it was -0.00552 (inactive). In addition, the log fold change Tl+ flux was -0.0187 (inactive) in the test on R275C/beta1, 0.0169 (inactive) with R275C/beta2Delta, -0.0424 (inactive) with R275C/beta4 and 0.0189 (inactive) in the test on R275C/Slo1WT/beta2.
For the compound `COc1c(N2C[C@@H]3CCCN[C@@H]3C2)c(F)cc2c(=O)c(C(=O)O)cn(C3CC3)c12`, the parasite load remaining in test [1] was 52.8% (inactive). In [1], the viability came out at 70.8%. In test [6], the mean signal is 299 (inactive). In [10] (actives lie on both sides, counts scaled to control wells, 1 = unselective), the red/green cell ratio (normalised) is 1.11 (inactive). Further, the normalised cell number came to 0.89 in [10] (measured here: epithelial PC-3E GFP cell survival) and 0.99 in test [10] (measured here: mesenchymal TEM4-18 mCherry cell survival). Also, the values for the fold change in test [7] (setting [11]) and in test [7] (setting [12]) were 0.953 (inactive) and 0.781, respectively. For the same compound, the cell count in [7] (setting [13]) was determined as 7060; in [7] (setting [14]), 7410. The z-score in test [8] (setting [15]) was -0.444 (inactive) and -0.324 (inactive); in [8] (setting [16]), 0.523 and -0.694. In addition, the log fold change Tl+ flux in the test on F380Y is 0.00312 (inactive); in the test with F380Y/beta1 it was -0.0479 (inactive); with F380Y/beta2Delta, 0.0707 (inactive); with F380Y/beta4 it was 0.0364 (inactive); in test [9] it was 0.0216 (inactive); in the test on R275C it was -0.02 (inactive). The log fold change Tl+ flux in the test on R275C/beta1 is -0.0156 (inactive); in the test on R275C/beta2Delta, 0.0202 (inactive); in the test with R275C/beta4 it was 0.0129 (inactive); in the test on R275C/Slo1WT/beta2, 0.0157 (inactive).
